In PubChem BioAssay (NCATS):
Results filed as inconclusive are left out. Active and inactive are the calls of the source. The call rests on the fitted dose curve; in most records, active means well fitted cell-killing curve with a large enough effect; inconclusive means small, poorly fitted or top-dose-only effect, or effect the other way; inactive means flat fitted curve, though single readings scatter.

Experiments:
Test in all cases: Primary qHTS to identify gynecologic anti-cancer compounds using libraries of approved drugs and bioactive compounds (AID 1345084); further: nearly all actives have a fitted effect of over 55% in size
[1] = tested on: C33A; settings: Gynecologic cancer cell panel viability, ATPlite luminescence, 48 h; series mostly up to 57.5 µM
Summary of the method: (§1)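 Cytotoxicity screen measuring ATP content by luciferase luminescence. Each compound is applied at five concentrations for 48 h at 37 C with 5% CO2.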

[2] = tested on: CAOV3; settings: Gynecologic cancer cell panel viability, ATPlite luminescence, 48 h; series mostly up to 57.5 µM
Summary of the method: as §1

[3] = tested on: CASKI; settings: Gynecologic cancer cell panel viability, ATPlite luminescence, 48 h; series mostly up to 57.5 µM
Summary of the method: as §1

[4] = tested on: Es-2; settings: Gynecologic cancer cell panel viability, ATPlite luminescence, 48 h; series mostly up to 57.5 µM
Summary of the method: as §1

[5] = tested on: HeLa; settings: Gynecologic cancer cell panel viability, ATPlite luminescence, 48 h; series mostly up to 57.5 µM
Summary of the method: as §1

[6] = tested on: Hek293T; settings: Gynecologic cancer cell panel viability, ATPlite luminescence, 48 h, control line for the selectivity index; series mostly up to 57.5 µM
Summary of the method: as §1

[7] = tested on: JEG-3; settings: Gynecologic cancer cell panel viability, ATPlite luminescence, 48 h; series mostly up to 57.5 µM
Summary of the method: as §1

[8] = tested on: OV90; settings: Gynecologic cancer cell panel viability, ATPlite luminescence, 48 h; series mostly up to 57.5 µM
Summary of the method: as §1

[9] = tested on: PA-1; settings: Gynecologic cancer cell panel viability, ATPlite luminescence, 48 h; series mostly up to 57.5 µM
Summary of the method: as §1

[10] = tested on: Tov-21-G; settings: Gynecologic cancer cell panel viability, ATPlite luminescence, 48 h; series mostly up to 57.5 µM
Summary of the method: as §1

[11] = tested on: Tov112D; settings: Gynecologic cancer cell panel viability, ATPlite luminescence, 48 h; series mostly up to 57.5 µM
Summary of the method: as §1

[12] = tested on: SKOV3; settings: Gynecologic cancer cell panel viability, ATPlite luminescence, 48 h; series mostly up to 57.5 µM
Summary of the method: as §1
On the % scale 0 is the no-effect control and ±100 the full control effect.

C=CC1C(OC2OC(CO)C(O)C(O)C2O)OC=C(C(=O)OC)C1CC(=O)OCC1C(C)C(O)CC1C(CO)COC(=O)CC1C(C(=O)O)=COC(OC2OC(CO)C(O)C(O)C2O)/C1=C\C (stereo not drawn)
inactive: activity change, negative = cytotoxicity [1] 0.0118% [at 11.6 µM] | activity change, negative = cytotoxicity [2] 12.7% [at 11.6 µM] | activity change, negative = cytotoxicity [3] 1.02% [at 11.6 µM] | activity change, negative = cytotoxicity [4] -2.47% [at 11.6 µM] | activity change, negative = cytotoxicity [5] 2.07% [at 11.6 µM] | activity change, negative = cytotoxicity [6] 1.07% [at 11.6 µM] | activity change, negative = cytotoxicity [7] 0.819% [at 11.6 µM] | activity change, negative = cytotoxicity [8] 16.4% [at 11.6 µM] | activity change, negative = cytotoxicity [9] -12.5% [at 11.6 µM] | activity change, negative = cytotoxicity [10] -4.06% [at 11.6 µM] | activity change, negative = cytotoxicity [11] -1.58% [at 11.6 µM]

CC1(C)CC[C@]2(C(=O)O[C@@H]3O[C@H](CO)[C@@H](O)[C@H](O)[C@H]3O)CC[C@]3(C)C(=CCC4[C@@]5(C)C[C@@H](O)[C@H](O)C(C)(C)C5CC[C@]43C)C2[C@@H]1O (stereo partly drawn)
inactive: Potency [1] | Potency [2] | Potency [3] | Potency [4] | Potency [5] | Potency [6] | Potency [7] | Potency [8] | Potency [9] | Potency [10] | Potency [11]

CCC(=O)O[C@H]1C(C)(C)[C@H]([C@@H](O)C(=O)OC)[C@]2(C)C(=O)[C@@]1(O)[C@H]1O[C@]13C1CC(=O)O[C@@H](c4ccoc4)[C@]1(C)CCC32 (stereo partly drawn)
inactive: Potency [1] | Potency [2] | Potency [3] | Potency [4] | Potency [5] | Potency [6] | Potency [7] | Potency [8] | Potency [9] | Potency [10] | Potency [11]

Cc1nc(C)c(-c2ccc(C3CCC(CC(=O)O)CC3)cc2)nc1C(N)=O (stereo not drawn)
inactive: Potency [1] | Potency [2] | Potency [3] | Potency [4] | Potency [5] | Potency [6] | Potency [7] | Potency [8] | Potency [9] | Potency [10] | Potency [11]

O=C(NCc1ccc(F)cc1)C(=O)c1c[nH]c2ccccc12
inactive: Potency [1] | Potency [2] | Potency [3] | Potency [4] | Potency [5] | Potency [6] | Potency [7] | Potency [8] | Potency [12] | Potency [10] | Potency [11]

CC1=CC(=O)[C@]2(O[C@@H]3O[C@@H](C)[C@H](O)[C@@H](O)[C@H]3OC(=O)/C=C/c3ccccc3)C=CO[C@@H](O[C@@H]3O[C@H](CO)[C@@H](O)[C@H](O)[C@H]3O)[C@H]12
inactive: Potency [1] | Potency [2] | Potency [3] | Potency [4] | Potency [5] | Potency [6] | Potency [7] | Potency [8] | Potency [9] | Potency [10] | Potency [11]

COc1ccc(CCO[C@@H]2CCCC[C@H]2N2CC[C@@H](O)C2)cc1OC
inactive: Potency [1] | Potency [2] | Potency [3] | Potency [4] | Potency [5] | Potency [6] | Potency [7] | Potency [8] | Potency [9] | Potency [10] | Potency [11]

Cc1ccc(S(=O)(=O)Nc2ccccc2N2CCCCC2)s1
inactive: Potency [1] | Potency [2] | Potency [3] | Potency [4] | Potency [5] | Potency [6] | Potency [7] | Potency [8] | Potency [9] | Potency [10] | Potency [11]

OC[C@H]1O[C@@H](Oc2ccccc2)[C@H](O)[C@@H](O)[C@@H]1O
inactive: Potency [1] | Potency [2] | Potency [3] | Potency [4] | Potency [5] | Potency [6] | Potency [7] | Potency [8] | Potency [9] | Potency [10] | Potency [11]

CCOc1ccc(NC(=S)N2CCC(C(O)(c3ccccc3)c3ccccc3)CC2)cc1
inactive: Potency [1] | Potency [2] | Potency [3] | Potency [4] | Potency [5] | Potency [6] | Potency [7] | Potency [8] | Potency [9] | Potency [10] | Potency [11]

OCCc1ccc(O[C@@H]2O[C@H](CO)[C@@H](O)[C@H](O)[C@H]2O)cc1
inactive: Potency [1] | Potency [2] | Potency [3] | Potency [4] | Potency [5] | Potency [6] | Potency [7] | Potency [8] | Potency [9] | Potency [10] | Potency [11]

CCOc1cc(CC(=O)NC(CC(C)C)c2ccccc2N2CCCCC2)ccc1C(=O)O (stereo not drawn)
inactive: Potency [1] | Potency [2] | Potency [3] | Potency [4] | Potency [5] | Potency [6] | Potency [7] | Potency [8] | Potency [9] | Potency [10] | Potency [11]

CC(C)(C)CCN1C[C@@H]2C(CNC(=O)c3cc(Cl)cc(Cl)c3)[C@@H]2C1 (stereo partly drawn)
inactive: Potency [1] | Potency [2] | Potency [3] | Potency [4] | Potency [5] | Potency [6] | Potency [7] | Potency [8] | Potency [9] | Potency [10] | Potency [11]
